Sampled rows, rich in hits. Any-hit rate of the full collection: about 11%.
HTT ATP protect = qHTS Multiplex Assay to Identify Dual Action Probes in a Cell Model of Huntington: Cytoprotection (ATP); PC12 HTT-Q103 induced, cytoprotection, ATP luminescence, 40 h; Potency, µM (highest dose often 56.4 µM), for the others: cytoprotection (ATP increase), most hits filed as activators; 0.14% of 230,000 active; AID 1471, 2008; further: potency means the concentration at half of the fitted maximal effect; % of control where 0% means no effect; nearly all actives have a fitted effect of over 45% in size
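Quantitative HTS on tebufenozide-induced (100 nM) PC12 cells expressing HTTQ103 exon 1–GFP; compounds tested as a concentration series; survival measured via cellular ATP.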
ALDH1A1 inh = qHTS Assay for Inhibitors of Aldehyde Dehydrogenase 1 (ALDH1A1) | AID 1030, 2008 | Potency, µM (series often up to 75.3 µM), for inactives: top-dose activity, negative = inhibition, actives largely listed as inhibitors | 7.3% of 220,000 active | Aldehyde dehydrogenase 1A1 (Homo sapiens), P00352 | Purified ALDH1A1, NADH fluorescence, propionaldehyde substrate; active means well fitted inhibition curve with a large enough effect, not every such curve was filed as active; inconclusive means small, poorly fitted or top-dose-only effect, or another doubt; inactive means no such curve, though single readings can be large or run the other way;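 further: potency means the concentration at half of the fitted maximal effect; plate controls were no enzyme wells and a reference inhibitor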
HTT aggregate = qHTS Multiplex Assay to Identify Dual Action Probes in a Cell Model of Huntington: Aggregate Formation (GFP); PC12 HttQ103-GFP aggregates, Acumen cytometry, 40 h; Potency, µM (titrated, usually from 46.1 µM), inactives show at the highest dose activity change, negative = inhibition, usual class: inhibitors; 1.1% of 220,000 active; AID 1688, 2009; further: potency means the concentration at half of the fitted maximal effect; on the % scale 0 is the no-effect control and ±100 the full control effect; nearly all actives have a fitted effect of over 60% in size
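Compounds (qHTS titration) were added to PC12 cells expressing an ecdysone-driven HTT exon 1 Q103–GFP fusion after induction with 100 nM tebufenozide. Aggregate formation was measured as GFP objects in cell lysates.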
RGS12 GoLoco inh = qHTS Assay for Inhibitors of RGS12 GoLoco Motif Activity (Red Fluorophore); Gai1:RGS12 GoLoco peptide FP, rhodamine, 10 min; AID 880, 2007; Potency, µM (top dose mostly 61.6 µM), inactives show at the top dose activity, negative = inhibition, hits mostly inhibitors; 0.44% of 230,000 active; Guanine nucleotide-binding protein G(i) subunit alpha-1 (Homo sapiens), P63096; active means well fitted inhibition curve with a large enough effect, not every such curve was filed as active; inactive means no such curve, though single readings can be large or run the other way; further: potency means the concentration at half of the fitted maximal effect; on the % scale 0 is the no-effect control and ±100 the full control effect; nearly all actives have a fitted effect of over 30% in size
Target sequence (P63096 whole entry, looked up): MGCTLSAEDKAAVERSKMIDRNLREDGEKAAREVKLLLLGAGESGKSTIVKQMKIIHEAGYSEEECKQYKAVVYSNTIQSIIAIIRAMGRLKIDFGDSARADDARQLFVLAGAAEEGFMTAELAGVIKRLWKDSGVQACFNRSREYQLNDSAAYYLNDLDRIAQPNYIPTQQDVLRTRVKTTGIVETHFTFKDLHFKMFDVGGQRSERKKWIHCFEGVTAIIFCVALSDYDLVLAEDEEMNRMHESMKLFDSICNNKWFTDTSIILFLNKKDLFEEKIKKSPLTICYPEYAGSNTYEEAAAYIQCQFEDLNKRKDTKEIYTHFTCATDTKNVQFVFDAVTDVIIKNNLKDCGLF
HPGD block = qHTS Assay for Inhibitors of HPGD (15-Hydroxyprostaglandin Dehydrogenase). 15-hydroxyprostaglandin dehydrogenase [NAD(+)] (Homo sapiens), P15428. purified HPGD, NADH fluorescence kinetic, PGE2 substrate. Potency, µM, for the others: top-dose activity change, negative = inhibition, hits mostly inhibitors. 4.3% of 150,000 active; active means well fitted inhibition curve with a large enough effect, not every such curve was filed as active; inconclusive means small, poorly fitted or top-dose-only effect, or another doubt; inactive means no such curve, though single readings can be large or run the other way; further: potency means the concentration at half of the fitted maximal effect; on the % scale 0 is the no-effect control and ±100 the full control effect
Target sequence (P15428 whole entry, looked up): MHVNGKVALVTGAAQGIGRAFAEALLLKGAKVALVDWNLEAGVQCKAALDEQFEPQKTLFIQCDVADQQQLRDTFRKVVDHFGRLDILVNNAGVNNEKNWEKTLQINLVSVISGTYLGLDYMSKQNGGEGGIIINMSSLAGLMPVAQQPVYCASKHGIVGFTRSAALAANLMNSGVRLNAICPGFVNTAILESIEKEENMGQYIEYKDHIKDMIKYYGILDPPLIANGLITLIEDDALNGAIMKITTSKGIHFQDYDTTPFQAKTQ
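NADH formation kinetics: reaction with 30 uM PGE2 and 1 mM NAD+ (final), 20 nM enzyme, Tris-HCl pH 8 with Tween 20, after 15 min compound preincubation at room temperature. Fluorescence change, last versus first of five reads.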
PNC assembly inh = High Content Assay for Compounds that inhibit the Assembly of the Perinucleolar Compartment; PC3M PTB-GFP, PNC prevalence imaging, 16 h; stronger effect = lower value; activity change (PNC), negative = inhibition, % at 10 µM; 3.1% of 140,000 active; AID 2417, 2010;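 active means readout at or below -70, meaning at least 70% loss of cells showing the perinucleolar compartment, a nuclear body marking cancer cells; inconclusive means readout between -30 and a set limit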;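 further: plate controls were DMSO wells for no effect and camptothecin positive control wells for full effect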
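Read-out is percentage of cells bearing a perinucleolar compartment, from automated 20x imaging of fixed, Hoechst-stained PC3M PTB-GFP cells. Cells were seeded 4 h, then exposed 16 h to compound (23 nl of library stock) in duplicate plates.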
Starred values were filed as active, the others as inactive; ? = inconclusive; · = no result given; [ ] = another dose, or the depositor's remark. Unless noted, the call rests on the fitted dose curve; in most records, active means well fitted curve in the direction sought with a large enough effect; inconclusive means small, poorly fitted or top-dose-only effect, or another doubt; inactive means no such curve, though single readings can be large; an effect the other way counts as inactive or inconclusive.

SMILES	HTT ATP protect	ALDH1A1 inh	HTT aggregate	RGS12 GoLoco inh	HPGD block	PNC assembly inh
COc1ccc2cc(CN(CCCN3CCOCC3)Cc3nnnn3C3CCCCC3)c(=O)[nH]c2c1	-16%	13µM*	5%	5%	-3%	26
C[C@@]12CCC3c4ccc(OS(=O)(=O)O)cc4CCC3C1CCC2O (stereo not given in full)	·	9%	·	3%	-11%	·
CN(C)C(CNc1ncnc2sc3c(c12)CCCC3)c1ccco1 (stereo not given)	-9%[10 µM]	1%	-10%	13%	·	·
Cc1cc(SCC(=O)Nc2cccc(S(=O)(=O)N3CCOCC3)c2)nc2ccccc12	-52%	-10%	-1%	33%	·	·
O=C(Oc1ccccc1C(=O)Nc1ccccc1)c1ccc(Br)c([N+](=O)[O-])c1	-19%[10 µM]	14µM*	-22%	-1%	-22%	-7
COc1c(Cl)cccc1-c1cn2ccccc2n1	-65%[10 µM]	·	6%[9.22 µM]	-2%	·	·
Cc1ccsc1C(=O)NNC(=O)C1CCCCC1C(=O)O (stereo not given)	-8%[10 µM]	22µM*	3%	4%	-2%	?
CC(=O)Nc1ccc(N/C=C/C(=O)C(C)(C)C)cc1	16%	22µM*	27%	-1%	?	-5
COc1ccc(CCNC(=O)C2CCN(S(C)(=O)=O)CC2)cc1	-7%	16µM*	-5%	-7%	-13%	48
Cc1ccc2nc(-c3ccccc3O)c(Nc3ccc4c(c3)OCCO4)n2c1	·	?	5%	-3%	?	-113*
COc1cccc(Nc2nc3ccccc3nc2NS(=O)(=O)c2cccs2)c1	-77%	?	14µM*	1%	-29%	7
COC(=O)CC1c2ccccc2C(Cc2ccc3c(c2)OCO3)=C(C)N1C(=O)OC (stereo not given)	-81%	4%	·	-2%	-7%	·
COc1ccc(NS(=O)(=O)c2cccc(C(=O)O)c2)cc1	-38%	10%	-4%	8%	-14%	?
Cc1nn(C)c(C)c1CNC(=O)/C=C/c1ccccc1F	·	-9%	6%	-3%	-18%	-113*
O=C(Nc1cccc(Oc2ccc3c(c2)C(=O)NC3=O)c1)c1ccco1	-4%	5%	-16%	-12%	20µM*	-92*
COc1ccc(-c2ccc(S(=O)(=O)n3nc(OC(=O)c4cccs4)cc3N)cc2)cc1	-22%[10 µM]	1%	0%[9.22 µM]	17%	·	·
C[C@@H]1/C=C\CC(=O)OC[C@H]2O[C@@H](C=C[C@@H]2O)[C@H](C)/C=C\CC(=O)OC1	-49%[10 µM]	-4%[13.5 µM]	·	·	·	·
O=[N+]([O-])/C=C\c1cc2ccccc2[nH]1	-14%[10 µM]	-13%[13.5 µM]	·	2%[14.2 µM]	-5%	·
CCOc1ccc(N=C2NC(=O)S/C2=C\c2ccc(N(C)C)cc2)cc1	-88%	-1%	22µM*	-3%	-11%	-12
COC(=O)CN1C(=O)S/C(=C/c2cc(C)n(C)c2C)C1=O	-27%	14µM*	-2%	7%	-1%	?
Cc1cc(C(=O)N2CCCC(C(=O)c3cc(F)ccc3F)C2)c(C)o1 (stereo not given)	-23%	14µM*	11%	-4%	·	·
CCOC(=O)C1CCCN(C(=O)c2ccc3c(c2)OCO3)C1 (stereo not given)	16%[10 µM]	?	4%	2%	10µM*	253
N=C(N)SCc1nc(-c2ccc(Cl)cc2)no1	-4%[10 µM]	-13%[13.5 µM]	·	-4%[14.2 µM]	-9%	·
O=C(/C=C/c1ccccc1)N1CCN(Cc2nc3ccccc3c(=O)[nH]2)CC1	-37%	?	-14%	-1%	32µM*	4
Cc1ccc(NC(=O)N/C=C/c2ccc(Cl)cc2)cc1	-4%	22µM*	-3%	-30%	-14%	57
SMILES	HTT ATP protect	ALDH1A1 inh	HTT aggregate	RGS12 GoLoco inh	HPGD block	PNC assembly inh
COC(=O)Cc1nnc(NC(=O)C(C)C)s1	25%	-15%	4%	2%	0%	?
COc1cccc2cc(C(=O)NCc3ccco3)c(=Nc3ccc(C(=O)O)cc3)oc12	12%	16µM*	8%[1.84 µM]	34%	?	?
O=c1[nH]c(S)c(/C=C2\C=Nc3ccccc32)s1	-10%[10 µM]	25µM*	-15%[9.22 µM]	6%	·	·
CC(C)(C)C(=O)Nc1ccc(-c2cn3ccsc3n2)cc1	-104%	-2%	12%	7%	0%	-14
COc1ccc(NS(=O)(=O)c2cc(NC(=O)C3CC3)ccc2N2CCCCC2)cc1	-44%	-11%	?	7%	·	·
CC1CCN(S(=O)(=O)N2CCC(C(=O)NC3CCCC3)CC2)CC1	-35%	-2%	9%	-1%	·	·
O=C(NCc1ccccn1)c1coc(=O)c(Br)c1	1%[10 µM]	?	26%	55%	?	-87*
COc1cccc(NC(=O)CC2S/C(=N\S(=O)(=O)c3ccccc3)N(c3ccccc3)C2=O)c1 (stereo not given)	28%[10 µM]	20µM*	-11%	8%	-21%	3
O=c1cc(O)nc(-c2ccc(Cl)cc2)s1	-32%	16µM*	7%[9.22 µM]	15%	·	·
CCOc1ccc(NC(=O)CSc2nnc(C(C)C)n2CC)cc1	24%[10 µM]	-5%	-6%	11%	-3%	-119*
Cc1ccc2[nH]c(=O)c(CN(Cc3cccs3)S(=O)(=O)c3ccc4c(c3)OCCO4)cc2c1	-10%[10 µM]	25µM*	-19%	4%	-28%	?
CCn1c2ccccc2c2cc(NC(C)=O)ccc21	13%	0%	-18%	2%	-8%	-21
NC(=O)N/N=C/c1ccc(N2CCOCC2)s1	-18%[10 µM]	?	16%	17%	-16%	?
COc1ccc2c(c1)O[C@H](c1ccc3c(c1)OCO3)[C@@H](OC(=O)NCc1ccco1)C2=O	-17%	-15%	·	-2%	-11%	·
Cc1c(C(=O)OCC(=O)N2CC(C)OC(C)C2)oc2ccc(Br)cc12 (stereo not given)	25%[10 µM]	0.18µM*	-10%	8%	?	?
Cn1nc(C(=O)Nc2ccc(S(=O)(=O)NCc3ccco3)cc2)c2ccccc2c1=O	10%[10 µM]	·	10%[9.22 µM]	10%	·	·
O=C(Nc1ccon1)c1csc2ccccc12	11%[0.074 µM]	?	-12%	7%	25µM*	-23
Clc1ccc(-n2cccc2CN2CCc3c([nH]c4ccccc34)C2c2ccccn2)nc1 (stereo not given)	-35%	14µM*	5%	13%	·	·

Compound activity deposited in PubChem BioAssay by National Center for Advancing Translational Sciences (NCATS).
